Screens as filed in PubChem BioAssay.
TEAD-YAP inh = TEAD-YAP interaction inhibition; HEK-TIYL cells, TEAD-Gal4/YAP UAS-luciferase luminescence; inhibition, % at 9.12 µM; hit rate 1.4% among 640,000; AID 1259422; in the data active means inhibition above about 32%
FBW7 act = activators of human E3 ligase FBW7; AlphaScreen FBW7–phospho-cyclin E peptide binding, activator screen; normalized activity (activation), % at 26.1 µM; hit rate 0.13% among 650,000; AID 1259310; in the data active means normalized activity above about 1.9%;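 further: purified mutant Fbw7 with reduced substrate affinity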
MITF inh = human MITF inhibition, primary screen; AID 1259374; hit rate 0.91% among 650,000; O75030; inhibition, % at 2.6 µM; AlphaScreen MITF homodimerization, bead proximity signal; in the data active means inhibition above about 50%
GPR151 ag = human GPR151 activation. PathHunter beta-arrestin GPR151 cells, luminescence. hit rate 1% among 650,000. AID 1508602. activation, % at 11.2 µM. Q8TDV0; in the data active means activation above about 4.9%
Target sequence (Q8TDV0 whole entry, looked up): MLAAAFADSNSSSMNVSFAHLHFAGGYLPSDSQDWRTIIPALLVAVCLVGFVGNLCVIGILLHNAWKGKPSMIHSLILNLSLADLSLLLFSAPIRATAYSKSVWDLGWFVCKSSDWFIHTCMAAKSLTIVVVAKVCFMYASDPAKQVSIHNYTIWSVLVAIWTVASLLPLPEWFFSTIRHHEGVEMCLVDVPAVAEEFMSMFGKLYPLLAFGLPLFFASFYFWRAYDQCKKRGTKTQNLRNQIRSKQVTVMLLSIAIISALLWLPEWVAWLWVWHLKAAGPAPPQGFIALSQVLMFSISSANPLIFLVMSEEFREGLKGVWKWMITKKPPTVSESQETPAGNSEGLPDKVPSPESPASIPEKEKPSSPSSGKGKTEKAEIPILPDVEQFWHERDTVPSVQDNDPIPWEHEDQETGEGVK
GPR151 confirm = human GPR151 activation, confirmation screen | activation, % at 11.2 µM | AID 1508609 | shares compounds with GPR151 ag | GPR151 PathHunter beta-arrestin cells, luminescence, 90 min; % of EA-reagent control over plate median | 6,700 tested, under 10 active;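 active means mean percent activation across replicates above the confirmation screen cutoff of 4.91%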
GPR119 counter = activates human GPR119 in a GPR151 counter-screen; shares compounds with GPR151 ag; GPR119 PathHunter beta-arrestin cells, luminescence, 90 min; 0 = compound-well median, 100 = enzyme-acceptor control; activation, % at 11.2 µM; hit rate 0.3% among 6,700;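 active means mean percent activation in the counterscreen above 29.09%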;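 further: counterscreen on off-target GPR119 to flag nonselective hits from the GPR151 activator screen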
Large screens that a line does not name were inactive (follow-up assays come after a bar, where shown). Compounds with a hit are over-represented: about 3.4% of the library has one in this group of screens.

Cc1cccc(C2C(C#N)=C(N)OC3=C2C(=O)CCC3)c1 (centres undefined)	none
O=c1c2c3c(sc2nc(SCc2ccc4c(c2)OCO4)n1C1CCCCC1)CCCC3	none
COc1cccc(C(=O)N[C@H]2C[C@H]3C(=O)N[C@@H](CCCCN)C(=O)N3C2)c1	GPR151 ag 5.8 | GPR151 confirm inactive | GPR119 counter inactive
COc1ccc(C2(C(=O)NC(C)c3nc(-c4cccnc4)n[nH]3)CCCCC2)cc1 (centres undefined)	none
Cn1c(=O)c2c(nc3n(CCc4ccccc4)c(-c4ccc(Br)cc4)cn23)n(C)c1=O	GPR151 ag 5.6 | GPR151 confirm inactive | GPR119 counter inactive
NC(=O)c1c(NC(=O)CCSc2ccc(F)cc2)sc2c1CCCC2	GPR151 ag 7.1 | GPR151 confirm inactive | GPR119 counter inactive
Cc1nc(SCc2cccc(Oc3ccccc3)c2)n[nH]1	GPR151 ag 7.9 | GPR151 confirm inactive | GPR119 counter inactive
Cc1ccc(C2Nn3c(C)nnc3SC2C(=O)Nc2ccccc2F)cc1 (centres undefined)	none
CCCCNC(=O)/C(=C/c1ccccc1)NC(=O)/C=C/c1ccco1	GPR151 ag 17.5 | GPR151 confirm inactive | GPR119 counter inactive
CCn1c(=O)[nH]c2c(C(N)=O)nc(-c3ccc(C)o3)nc21	none
CC[C@@H](C(=O)[C@@H](C)[C@@H](O)[C@H](C)CCc1ccc(C)c(O)c1C(=O)O)[C@H]1O[C@](CC)([C@H]2CC[C@](O)(CC)[C@H](C)O2)C[C@@H]1C	GPR151 ag 21 | GPR151 confirm inactive | GPR119 counter inactive
COc1ccccc1NC(=O)c1c(OC)cccc1OC	none
CCN1C(=O)CC(CC(=O)N(C)CCc2cn[nH]c2)(c2cccc(C(F)(F)F)c2)C1=O (centres undefined)	none
O=C1CCCN1CCn1cnc2c(Nc3ccc(N4CCOCC4)cc3)nc(N3CCc4ccccc4C3)nc21	GPR151 ag 13 | GPR151 confirm inactive | GPR119 counter inactive
CCCNC(=O)CSc1nccn1Cc1ccc(F)cc1	GPR151 ag 5.7 | GPR151 confirm inactive | GPR119 counter inactive
CCOc1ccc(C)cc1S(=O)(=O)NCC(c1cccn1C)N1CCCC1 (centres undefined)	GPR151 ag 5.2 | GPR151 confirm inactive | GPR119 counter inactive
CCC(C)C(=O)Nc1cc(OC)c(OC)cc1C(=O)O (centres undefined)	GPR151 ag 7.1 | GPR151 confirm inactive | GPR119 counter inactive
COc1cc(NC(=S)NC(=O)c2ccc(OC)c([N+](=O)[O-])c2)ccc1NC(=O)C(C)C	none
O=C(CN1CCC(N2CCCCC2)CC1)Nc1ccccc1N1CCCCC1	none
CC1CN(c2cc(N3CCOCC3)c(F)cc2[N+](=O)[O-])CCN1C(=O)c1cccs1 (centres undefined)	GPR151 ag 7.6 | GPR151 confirm inactive | GPR119 counter inactive
Cc1cc(C)nc(N2CC(=O)N(C)C2=N)n1	GPR151 ag 5.5 | GPR151 confirm inactive | GPR119 counter inactive
COc1ccc(-c2csc(NC(=O)c3ccc(C)o3)n2)cc1	GPR151 ag 9.6 | GPR151 confirm inactive | GPR119 counter inactive
CCCOc1ccc(C(=O)Nc2nc3ccccc3s2)cc1	none
Cc1cc(NC(=O)CSc2nnc(Cc3cccn3C)n2Cc2ccccc2)no1	none
COc1ccc(CN2CCC(n3nccc3NC(=O)Cc3ccccc3)CC2)c(F)c1	none
CC(C)CCn1c(=O)c2sccc2n2c(CCCC(=O)NC3CC3)nnc12	GPR151 ag 5.0 | GPR151 confirm inactive | GPR119 counter inactive
COc1ccc(NC(=O)C(=O)NC2CCCCCC2)c(OC)c1	GPR151 ag 5.3 | GPR151 confirm inactive | GPR119 counter inactive
O=C(O)Cn1nc(Cc2ccncc2)c2ccccc2c1=O	none
COc1ccc2sc(N(Cc3cccnc3)C(=O)c3ccccc3[N+](=O)[O-])nc2c1	GPR151 ag 8.6 | GPR151 confirm inactive | GPR119 counter inactive
CCOP(=O)(OCC)c1nc(-c2cccc3ccccc23)oc1NCc1ccco1	GPR151 ag 5.3 | GPR151 confirm inactive | GPR119 counter inactive
COc1cccc(CC2(CO)CCCN(Cc3cc(OC)c(OC)c(OC)c3)C2)c1 (centres undefined)	none
Cc1ccc(-c2cc(=O)oc(-c3ccco3)n2)cc1[N+](=O)[O-]	none
C=CCOc1ccc(/C=C2\C(=O)NC(=O)N(C)C2=O)cc1Br	GPR151 ag 5.7 | GPR151 confirm inactive | GPR119 counter inactive
CCN(CC)C(=O)C1CCCN(c2cc(C(=O)NCCN(C(C)C)C(C)C)ccn2)C1 (centres undefined)	GPR151 ag 6.2 | GPR151 confirm inactive | GPR119 counter inactive
CN1C(=O)C(C)(C)c2cc(S(=O)(=O)NCC3CCC(C(=O)N4CCCC4)CC3)ccc21 (centres undefined)	none
CCC(=O)Nc1nc(-c2cccc(Br)c2)cs1	none
C=CCc1cc(OC)ccc1OCCNCCN	none
Cc1cc(Nc2ccc3c(c2)OCO3)nc(Nc2nc3ccccc3n2C)n1	GPR151 ag 7.4 | GPR151 confirm inactive | GPR119 counter inactive
CSc1ccc(NC(=O)Nc2c(C)n(-c3ccccc3)c(=O)n2C)cc1	GPR151 ag 6.5 | GPR151 confirm inactive | GPR119 counter inactive
N/C(=N/OCc1ccc(Cl)c(Cl)c1)c1nonc1N	GPR151 ag 8.7 | GPR151 confirm inactive | GPR119 counter inactive
c1cncc(-c2noc(C34CC5CC(CC(C5)C3)C4)n2)c1	GPR151 ag 6.9 | GPR151 confirm inactive | GPR119 counter inactive
O=C(OCN1C(=O)c2ccccc2C1=O)C1CCCCC1	GPR151 ag 6.1 | GPR151 confirm inactive | GPR119 counter inactive
Cc1cc([N+](=O)[O-])ccc1N1C(=O)C2CC=C(Cl)CC2C1=O (centres undefined)	GPR151 ag 5.6 | GPR151 confirm inactive | GPR119 counter inactive
CCC1CCCCN1C(=O)Cn1cnc2sc(C)c(C)c2c1=O (centres undefined)	none
O=S(=O)(NCc1ccccc1)c1ccc(S(=O)(=O)NCc2ccncc2)cc1	none
CCOC(=O)C1CCN(Cc2cccc(OC)c2O)CC1	none
CCCN(CCC)CCCNC(=O)c1nn(-c2ccc(OCC)cc2)c(=O)c2ccccc12	GPR151 ag 8.8 | GPR151 confirm inactive | GPR119 counter inactive
CCOc1cc(C2NC(=S)NC(C)=C2C(=O)Nc2cc(OC)ccc2OC)ccc1O (centres undefined)	none
CCCc1nnc(SCc2ccc(Br)cc2)n1N	GPR151 ag 8.4 | GPR151 confirm inactive | GPR119 counter inactive
Cc1csc2n1c(C(=O)c1ccccc1)c(C)[n+]2-c1ccc(Br)cc1	none
CCC1(c2ccc(F)cc2)NC(=O)N(Cc2ccccc2C#N)C1=O (centres undefined)	GPR151 ag 5.7 | GPR151 confirm inactive | GPR119 counter inactive
O=C1NCC2=C1C(c1ccccc1O)Nc1ccccc1N2 (centres undefined)	GPR151 ag 9.2 | GPR151 confirm inactive | GPR119 counter inactive
